We go through 8 compounds from PubChem BioAssay (NCI).

This is part of a sample that, as a whole, favours compounds with a hit. Of some 83,000 tested, about 20% had one in any assay.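 96-well plates, one dose, 48 hours. Percent growth reported; active if below 10.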 Unmarked numbers belong to inactive results. Activity calls are given as the source filed them.

Some test systems named below: NCI-H23 lung; NCI-H226 lung; NCI-H322M lung; HOP-62 NSCLC; NCI-H460 lung; HOP-92 NSCLC; NCI-H522 lung; A549/ATCC NSCLC; 786-0 renal; COLO 205 colon; DU-145 prostate; K-562 leukemia; MALME-3M melanoma; MDA-MB-231 breast; RXF 393 renal; SF-268 CNS; SF-295 CNS; SF-539 CNS; UACC-257 melanoma; M14 melanoma.
Common to all, as to test: NCI-60 one-dose screen, 48 h (100 = growth as untreated, 0 = no growth, -100 = all killed)
Conditions in all cases: 10 µM unless noted

For the compound `Nc1cc(-c2ccc(Cl)cc2)nn1-c1nnc(/C=C/c2ccco2)c(=O)[nH]1`, the growth was 58.8% in the experiment with NCI-H23 lung; 47.4% in the experiment with NCI-H226 lung; 24.4% with NCI-H322M lung; 71.3% with HOP-62 NSCLC; 20.4% in the experiment on NCI-H460 lung; 60.3% in the experiment with HOP-92 NSCLC. Also, the growth in the experiment with NCI-H522 lung was 74.9%; in the experiment with A549/ATCC NSCLC, 37.3%; with 786-0 renal, 46.9%; in the experiment with COLO 205 colon, 72.6%; in the experiment with DU-145 prostate, 63.3%; in the experiment on K-562 leukemia, 41.7%. For the same compound, the growth was 72.5% in the experiment on MALME-3M melanoma; 74.2% in the experiment on MDA-MB-231 breast; 67.8% in the experiment with RXF 393 renal; 52.5% in the experiment on SF-268 CNS; 9.9% (active) with SF-295 CNS; 55.4% in the experiment with SF-539 CNS. Further, the growth was 69.6% in the experiment with UACC-257 melanoma and 57.4% in the experiment with M14 melanoma.

`c1ccc(Nc2nc3c(s2)CCc2c[nH]cc2-3)nc1`: the growth in the experiment with NCI-H23 lung was 91.1%; in the experiment with NCI-H226 lung it was 74.7%; with NCI-H322M lung it was 90.5%; with HOP-62 NSCLC it was 92.7%; with NCI-H460 lung, 100%; in the experiment on HOP-92 NSCLC it was 88.9%. In addition, the growth with NCI-H522 lung is -49.9% (active); with A549/ATCC NSCLC, 91.6%; with 786-0 renal, 105%; in the experiment on COLO 205 colon it was 98.4%; in the experiment on DU-145 prostate, 103%; with K-562 leukemia it was 66.3%. The growth in the experiment with MALME-3M melanoma was 92.5%; in the experiment with MDA-MB-231 breast it was 82.7%; in the experiment with RXF 393 renal, 104%; with SF-268 CNS, 92.5%; in the experiment with SF-295 CNS, 107%; in the experiment with SF-539 CNS, 106%. Besides, the growth with UACC-257 melanoma is 88.7%.

`O=C(Nc1cc(Cl)ccc1O)c1ccccc1Nc1ccnc(C(F)(F)F)c1`: the growth is -5.07% (active) with NCI-H23 lung; 50.9% with NCI-H226 lung; 30.9% in the experiment with NCI-H322M lung; 16.6% in the experiment on HOP-62 NSCLC; 2.15% (active) in the experiment with NCI-H460 lung; 49.1% in the experiment with HOP-92 NSCLC. The growth was -6.22% (active) in the experiment with NCI-H522 lung; 19.7% in the experiment with A549/ATCC NSCLC; 57.9% in the experiment on 786-0 renal; 79.6% in the experiment with COLO 205 colon; 23.8% in the experiment with DU-145 prostate; 0.85% (active) in the experiment on K-562 leukemia. Moreover, the growth with MALME-3M melanoma was -0.18% (active); in the experiment with MDA-MB-231 breast it was 29.8%; in the experiment with RXF 393 renal, 25.7%; in the experiment on SF-268 CNS, 21.1%; in the experiment on SF-295 CNS it was 46.3%; in the experiment on SF-539 CNS, 14.5%. Moreover, the growth in the experiment on UACC-257 melanoma was 26.8%.

In the case of `COc1ccc(-c2cc(C(=O)N3N=C(c4ccc(N)cc4)CC3c3ccc(Cl)cc3)c3cc(OC)ccc3n2)cc1` (stereo not given), the growth is 67.6% in the experiment with NCI-H23 lung; 89.1% in the experiment with NCI-H226 lung; 90.9% in the experiment with NCI-H322M lung; 66.6% in the experiment on HOP-62 NSCLC; 105% in the experiment with NCI-H460 lung; 59.2% in the experiment on HOP-92 NSCLC. Besides, the growth in the experiment with NCI-H522 lung is 44.9%; with A549/ATCC NSCLC, 86.5%; with 786-0 renal, 19.2%; in the experiment with COLO 205 colon it was 96.3%; in the experiment with DU-145 prostate, 83.7%; in the experiment on K-562 leukemia it was 14.6%. For the same compound, the growth in the experiment on MALME-3M melanoma is 62.1%; with MDA-MB-231 breast, 85%; with RXF 393 renal, 78.9%; with SF-268 CNS, 68.4%; in the experiment with SF-295 CNS, 66.7%; in the experiment on SF-539 CNS, 15.4%. The growth with UACC-257 melanoma was 77.2%.

Take `CC(C)=CC(=O)N[C@H]1CC[C@]2(C)C3CC[C@]4(C)C(C(C)N(C)C)=CCC4C3CCC2[C@H]1O` (stereo not given in full): the growth in the experiment on NCI-H23 lung is 65%; in the experiment with NCI-H226 lung, 99.6%; in the experiment on NCI-H322M lung, 57.5%; in the experiment on HOP-62 NSCLC it was 66.6%; in the experiment with NCI-H460 lung, 18.6%; with HOP-92 NSCLC, 41%. Besides, the growth in the experiment on NCI-H522 lung is 89.4%; with A549/ATCC NSCLC it was 75.5%; in the experiment with 786-0 renal, 48.2%; in the experiment on COLO 205 colon, -14.9% (active); in the experiment with DU-145 prostate, 71.9%; in the experiment with K-562 leukemia, 19.5%. Besides, the growth with MALME-3M melanoma is -27.3% (active); in the experiment with MDA-MB-231 breast, 44.2%; with RXF 393 renal, 26.8%; in the experiment on SF-268 CNS, 9.05% (active); in the experiment on SF-295 CNS, 59.2%; in the experiment on SF-539 CNS, -32.2% (active). The growth in the experiment with UACC-257 melanoma is -26.8% (active).

In the case of `O=C(NCCCCO)c1cncnc1Nc1ccc2c(ccn2Cc2cccc(F)c2)c1`, the growth in the experiment on NCI-H23 lung was 97.6%; with NCI-H226 lung it was 100%; with NCI-H322M lung, 72.9%; in the experiment on HOP-62 NSCLC, 94.4%; in the experiment with NCI-H460 lung it was 101%; in the experiment on HOP-92 NSCLC, 92.1%. Moreover, the growth with NCI-H522 lung was 76.9%; in the experiment with A549/ATCC NSCLC, 84.4%; in the experiment with 786-0 renal it was 92.4%; with COLO 205 colon, 97.7%; in the experiment on DU-145 prostate, 96.2%; in the experiment with K-562 leukemia, 82.5%. For the same compound, the growth in the experiment with MALME-3M melanoma is 93.9%; with MDA-MB-231 breast, 69.3%; in the experiment on RXF 393 renal, 101%; in the experiment with SF-268 CNS it was 99.3%; in the experiment with SF-295 CNS it was 97.6%; in the experiment with SF-539 CNS, 94.4%. Further, the growth in the experiment on UACC-257 melanoma is 96.7%; in the experiment with M14 melanoma, 89.9%.

Turning to `O=c1cc(CNc2cc(F)cc(F)c2)c2ccc(I)cc2[nH]1`, the growth with NCI-H23 lung was 46.3%; in the experiment on NCI-H226 lung, 68.6%; with NCI-H322M lung, 48.3%; with HOP-62 NSCLC, 37.5%; in the experiment with NCI-H460 lung, 18.5%; in the experiment on HOP-92 NSCLC it was 54%. For the same compound, the growth with NCI-H522 lung was 15.6%; in the experiment with A549/ATCC NSCLC, 38.6%; with 786-0 renal it was 43.7%; in the experiment with COLO 205 colon, 33.7%; in the experiment on DU-145 prostate, 38.4%; with K-562 leukemia, 9.97% (active). The growth with MALME-3M melanoma was 38.9%; in the experiment on MDA-MB-231 breast, 60.6%; in the experiment with RXF 393 renal, 15.1%; in the experiment on SF-268 CNS, 46.9%; in the experiment with SF-295 CNS it was 30.9%; with SF-539 CNS, -12.6% (active). Moreover, the growth in the experiment with UACC-257 melanoma was 53.4%.

For the compound `Cc1nc([P+](c2ccccc2)(c2ccccc2)c2ccccc2)c(N2CCCCC2)o1`, the growth was 17.1% in the experiment on NCI-H23 lung; 53.9% in the experiment with NCI-H226 lung; 78.4% with NCI-H322M lung; 30.3% in the experiment with HOP-62 NSCLC; 12.7% with NCI-H460 lung; 16.7% in the experiment on HOP-92 NSCLC. Besides, the growth with NCI-H522 lung was 28.8%; in the experiment on A549/ATCC NSCLC it was 32.8%; in the experiment with 786-0 renal it was 60.3%; with COLO 205 colon it was -45.3% (active); in the experiment with DU-145 prostate it was 30.2%; with K-562 leukemia it was 15.8%. The growth with MALME-3M melanoma was 53.7%; with MDA-MB-231 breast it was 43.5%; in the experiment on RXF 393 renal it was 67%; in the experiment with SF-268 CNS, 26%; with SF-295 CNS, 32.7%; in the experiment with SF-539 CNS it was 46.6%. Moreover, the growth with UACC-257 melanoma was 8.05% (active); in the experiment on M14 melanoma it was 37%.
